Screens deposited in PubChem by National Center for Advancing Translational Sciences (NCATS).
BAZ2B block = inhibitors of human BAZ2B bromodomain; actives 4.4% (n = 360,000); AlphaScreen BAZ2B-H3K14Ac peptide displacement; Q9UIF8; AID 504333; Potency, µM (titrated, usually from 114 µM), for the others: at the highest dose activity change, negative = inhibition, usual class: inhibitors; also: % is scaled to controls: 0 for no effect and ±100 for the full control effect; nearly all actives have a fitted effect of over 60% in size
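AlphaScreen luminescence quantifies BAZ2B engagement of H3K14Ac peptide; the protein and biotinylated peptide are both at 50 nM final, buffer PBS pH 7.4 with 0.01% Tween-20, all steps at room temperature.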
L3MBTL1 block = L3MBTL1 (human) inhibition; Q9Y468; AlphaScreen L3MBTL1–H3K9me1 peptide binding; Potency, µM (titrated, usually from 57.1 µM), for inactives: at the highest dose activity, negative = inhibition, actives largely listed as inhibitors; actives 0.66% (n = 230,000); also: % is scaled to controls: 0 for no effect and ±100 for the full control effect; nearly all actives have a fitted effect of over 60% in size
Target sequence (Q9Y468 whole entry, looked up): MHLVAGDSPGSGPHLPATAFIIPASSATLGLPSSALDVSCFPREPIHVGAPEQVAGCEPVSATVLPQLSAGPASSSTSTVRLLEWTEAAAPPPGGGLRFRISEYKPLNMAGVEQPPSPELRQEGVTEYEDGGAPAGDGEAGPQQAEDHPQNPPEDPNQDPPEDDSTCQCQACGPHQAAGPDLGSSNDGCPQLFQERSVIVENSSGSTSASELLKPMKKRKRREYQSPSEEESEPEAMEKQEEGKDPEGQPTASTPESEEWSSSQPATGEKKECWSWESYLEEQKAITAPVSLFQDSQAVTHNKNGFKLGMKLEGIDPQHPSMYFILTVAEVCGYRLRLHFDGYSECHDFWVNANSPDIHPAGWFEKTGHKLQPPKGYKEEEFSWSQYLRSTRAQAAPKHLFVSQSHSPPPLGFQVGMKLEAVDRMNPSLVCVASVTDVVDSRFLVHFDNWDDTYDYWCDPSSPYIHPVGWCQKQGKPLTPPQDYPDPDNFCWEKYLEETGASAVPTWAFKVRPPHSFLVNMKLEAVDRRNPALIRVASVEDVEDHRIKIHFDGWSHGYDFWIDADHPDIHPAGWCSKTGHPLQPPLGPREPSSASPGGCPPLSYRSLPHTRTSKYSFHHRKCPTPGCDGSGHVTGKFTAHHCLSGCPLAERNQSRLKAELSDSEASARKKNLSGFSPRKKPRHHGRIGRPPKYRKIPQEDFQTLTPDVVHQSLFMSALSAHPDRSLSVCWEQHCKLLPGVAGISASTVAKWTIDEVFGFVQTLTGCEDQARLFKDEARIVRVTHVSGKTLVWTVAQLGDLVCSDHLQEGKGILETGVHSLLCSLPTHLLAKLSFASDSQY
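Displacement of a biotinylated histone H3(1-15) peptide monomethylated at Lys9 (75 nM) from L3MBTL1 (50 nM) was measured by AlphaScreen after a 30 min room-temperature compound incubation; cefsulodin titration served as intraplate control.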
G9a inh = blocks human histone lysine methyltransferase G9a; actives 8.8% (n = 350,000); Potency, µM (titrated, usually from 102 µM), without a hit: at the highest dose activity, negative = inhibition, hits mostly inhibitors; Q96KQ7; G9a H3K9 monomethylation, AlphaScreen, 2 h; AID 504332; also: % is scaled to controls: 0 for no effect and ±100 for the full control effect; nearly all actives have a fitted effect of over 75% in size
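Step 1: enzyme (final 20 nM) with compound, 15 min RT. Step 2: substrate peptide 500 nM and SAM 20 uM, 2 h RT. Step 3: anti-H3K9me1 antibody and AlphaScreen beads, 10 min, then plate read.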
HP1b binding inh = HP1-beta chromodomain-methylated histone interaction inhibition; AlphaScreen HP1-beta / biotin-H3K9me3 peptide binding; Potency, µM (doses to about 114 µM), inactives show at the top dose activity change, negative = inhibition, actives largely listed as inhibitors; P83916; actives 0.56% (n = 390,000); also: nearly all actives have a fitted effect of over 70% in size
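AlphaScreen: HP1-beta (50 nM) preformed 30 min with biotin-H3(1-18)K9me3 peptide (50 nM) in PBS pH 7.4, 0.01% Tween-20. Compound added for 30 min at RT, then streptavidin donor/nickel chelate acceptor beads (10 ug/mL) for 30 min.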
JMJD2A Tudor = blocks the human JMJD2A Tudor domain | actives 4.4% (n = 390,000) | Potency, µM (series often up to 114 µM), for inactives: at the highest dose activity change, negative = inhibition, most hits filed as inhibitors | O75164 | AID 504339 | AlphaScreen JMJD2A-Tudor / H3K4me3 peptide binding; also: % is scaled to controls: 0 for no effect and ±100 for the full control effect; nearly all actives have a fitted effect of over 50% in size
The depositor's hits bear a star; u = inconclusive; x = not tested or not shown; [ ] = dose if it differs, or a comment. Only some compounds are listed: those with a hit (about 11% of all), similar ones and a draw of the others. Calls follow the shape of the dose curve; as a rule, active = well fitted inhibition curve with a large enough effect; inconclusive = small, poorly fitted or top-dose-only effect; inactive = no such curve, though single readings can be large or run the other way. Potency is read from the fitted curve at half-maximal effect.

SMILES	BAZ2B block	L3MBTL1 block	G9a inh	HP1b binding inh	JMJD2A Tudor
COc1ccc(N2CCN(C3C(=O)c4ccccc4N3C(C)=O)CC2)cc1 (configuration not stated)	-32.3%	x	u	-5.1%	u
CC12CCC=CC1C(c1ccc3ccccc3c1Br)N(Cc1ccccc1)C2=O (configuration not stated)	x	x	x	29.2%	-26.2%
CSc1cccc(NC(=S)N(CCCN2CCCC2)Cc2cccs2)c1	u	x	-3.7%[59 µM]	-10.1%	u
O=C(C=Cc1ccccc1)c1cc(Br)ccc1O	x	x	x	23.0%	19.9%
CSc1ccc(CNC(=O)Cc2csc3ccccc23)cc1	-0.2%	x	-2.0%[59 µM]	24.5%	-10.4%
COc1ccc(Oc2ncc3nc(-c4cccs4)c(=O)n(C)c3n2)cc1	x	x	4.4%[12.7 µM]	x	x
O=C(O)c1cccc(Nc2nc(-c3ccc([N+](=O)[O-])cc3)nc3ccccc23)c1	56.2µM*	x	u	12.1%	-30.4%
Cc1ccccc1NC(=O)CSc1nc(-c2ccccc2)cn1-c1ccccc1F	u	x	11.2µM*	-16.8%	u
CN(C)c1ccc([C@@H]2[C@@H]([N+](=O)[O-])[C@H]3C=Cc4ccccc4N3[C@H]2C(=O)c2ccc(Cl)cc2)cc1	31.6µM*	u	7.94µM*	u	44.7µM*
O=C(NC1C(=O)NNC1c1ccccc1)c1ccccc1 (configuration not stated)	1.6%	-7.7%	-13.2%[59 µM]	38.6%	-9.5%
CSc1cccc(NC(=O)c2ccc(Cl)nc2)c1	u	2.8%	17.7%	40.8%	-1.8%
COc1cc(CN2CCN(C(=O)c3ccc(-c4ccccc4)cc3)CC2)cc(OC)c1OC	15.2%	28.8%	x	u	7.94µM*
Cc1cc(C)n(-c2ccc(C(=O)Nc3ccc(N4CCOCC4)cc3)cc2)n1	-27.0%	x	56.2µM*	23.6%	-24.8%
Cc1ccccc1SCC(=O)OCC(=O)N(C)c1c(N)n(Cc2ccccc2)c(=O)[nH]c1=O	-22.8%	20.5%	10µM*	21.3%	-8.3%
COc1ccc(S(=O)(=O)Nc2cc3c(cc2NCc2ccccc2)n(C)c(=O)n3C)cc1	44.7µM*	x	15.8µM*	1.7%	50.1µM*
Cc1ccc(S(=O)(=O)c2nc(S(C)(=O)=O)sc2N2CCCCCC2)cc1	-33.8%	x	x	36.5%	u
CCCCC/C=C\C\C=C/C=C/C=C/[C@@H](SCC(NC(C)=O)C(=O)O)[C@@H](O)CCCC(=O)O (some centres not stated)	x	x	12.5%[59 µM]	x	x
O=S(=O)(Nc1cc(S(=O)(=O)N2CCCC2)ccc1O)c1ccc(Cl)s1	-26.4%	5.2%	56.2µM*	5.7%	-10.3%
CCC1=[N+](CC(=O)c2ccc(Br)cc2)CCn2c(C)ccc21	-37.7%	-20.2%	31.6µM*	25.2%	u
COc1ccccc1C(=O)Nc1sc(Nc2ccccc2)nc1C(N)=O	6.3%	x	1.9%[59 µM]	32.8%[57 µM]	-9.4%
COc1ccc(OC)c(C(=O)NC(CC(N)=O)c2ccc(N3CCC(Cc4ccccc4)CC3)c([N+](=O)[O-])c2)c1 (configuration not stated)	44.7µM*	-8.9%	x	-19.9%	u
CCOc1ccc(N2C(=O)CC(N3CCC(O)(c4ccc(Br)cc4)CC3)C2=O)cc1 (configuration not stated)	-3.2%	x	44.7µM*	38.2%	-3.9%
COc1ccc(Cl)cc1NC(=O)c1cc(C)nc2c1c(C)nn2-c1ccccc1	17.5%[57.1 µM]	x	2.1%[59 µM]	38.5%	-12.0%
Cc1ccc(C(=O)CSc2nc(C)cc(C)c2C(=O)Nc2cccc(C)c2)cc1	-6.6%	x	-33.1%[59 µM]	27.3%	-18.9%
CCOC(=O)c1cc2c(=O)n3ccccc3nc2n(CCCOC)c1=NC(=O)c1c(-c2ccccc2Cl)noc1C	12.9%	x	-5.3%[59 µM]	26.8%	-7.8%
SMILES	BAZ2B block	L3MBTL1 block	G9a inh	HP1b binding inh	JMJD2A Tudor
COc1cccc(N(CC(=O)N2CCN(c3ccccc3OC)CC2)S(C)(=O)=O)c1	4.5%	x	79.4µM*	16.9%	-7.2%
c1cn(CCCNC2=NCCCCC2)cn1	50.1µM*	-7.4%	-1.8%	27.2%	-27.8%
Cc1ccccc1C1c2[nH]c3ccccc3c2CCN1Cc1cccn1-c1ncccn1 (configuration not stated)	25.1µM*	u	50.1µM*	-11.5%	u
Cc1ccc(NC(=O)C2CCCN(c3nnc(C)c4c(C)n(-c5ccccc5)nc34)C2)c(Cl)c1 (configuration not stated)	u	x	-9.4%[59 µM]	89.0%	u
CCC(CC)N1CCN(C(=O)c2cc(OC)c(OC)c(OC)c2)CC1	u	-2.6%	x	u	50.1µM*
COC(=O)C1CCN(C(=O)COC(=O)c2ccc(OC)c(S(=O)(=O)N3CCCc4ccccc43)c2)CC1	4.8%	-10.7%	79.4µM*	12.7%	-18.1%
Cn1c(SCC(=O)c2ccc3c(c2)OCCO3)nnc1C(F)(F)F	-32.1%	-15.5%	56.2µM*	24.8%	-26.2%
CCc1cc2c(cc3c(=O)n(CC(=O)N4CCCCC4)nc(CC)n32)s1	2.1%	x	3.0%[59 µM]	22.8%	-9.8%
O=C(Cn1c(=O)oc2cc(S(=O)(=O)NCc3ccccc3)ccc21)N(CCO)Cc1ccccc1	0.7%	x	9.4%[59 µM]	-4.3%	-15.1%
CC(CCO)Nc1nc2c(c(=O)n(C)c(=O)n2C)n1Cc1ccc(Br)cc1 (configuration not stated)	-26.3%	x	-9.8%[59 µM]	24.7%	-18.6%
O=C(O)CCCN1C(=O)C(=O)/C(=C(/O)c2ccccc2)C1/C=C/c1ccccc1 (configuration not stated)	u	2.5%	22.2%[0.501 µM]	1.7%	44.7µM*
